We go through 22 compounds from PubChem BioAssay.

A number with no mark means an inactive call. No rule for the calls is given here.

Sequence of Pantothenate synthetase (Mycobacterium tuberculosis (strain ATCC 25618 / H37Rv)) (P9WIL5 whole entry, looked up): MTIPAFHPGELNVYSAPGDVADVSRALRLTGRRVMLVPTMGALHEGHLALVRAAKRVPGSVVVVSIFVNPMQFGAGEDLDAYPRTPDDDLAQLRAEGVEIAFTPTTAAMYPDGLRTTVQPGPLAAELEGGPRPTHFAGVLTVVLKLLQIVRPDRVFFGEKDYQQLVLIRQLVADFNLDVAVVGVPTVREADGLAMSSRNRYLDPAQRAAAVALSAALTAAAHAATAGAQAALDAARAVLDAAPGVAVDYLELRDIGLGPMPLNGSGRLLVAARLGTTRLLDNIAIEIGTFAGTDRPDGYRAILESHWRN

This assay has as its target Pantothenate synthetase (Mycobacterium tuberculosis (strain ATCC 25618 / H37Rv)) (UniProt P9WIL5). Description: Recombinant Mtb pantothenate synthetase (PanC) inhibitors, coupled enzyme, confirmatory (AID 375).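 Also: 0% = full reaction with vehicle and 100% = no enzyme background.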 Conditions: coupled enzyme assay; at 10 µM, active compounds read high.
In the case of `COC(=O)c1oc2ccc(OC)cc2c1N`, the inhibition – broadly, the share of the control response that was lost under treatment – is 5%.

Turning to `Cc1ccc(NC(=O)C2CCCN(S(=O)(=O)c3cnc[nH]3)C2)cc1C` (configuration not stated), the inhibition is 11%.

As for `Cc1ccc2c(Cl)cc(Cl)c(OCc3c(C)noc3C)c2n1`, the inhibition is 0%.

With `C/C(Cl)=C\Cn1c(NCCc2ccccc2)nc2c1c(=O)n(C)c(=O)n2C`, the inhibition was 1%.

For `CCOC(=O)c1ccc(-c2c(C(=O)OCC)oc3cc(O)c(CC)cc3c2=O)o1`, the inhibition was 3%.

Turning to `CCOc1ccc(Cn2nnc(C(=O)Nc3cc(C)cc(C)c3)c2N)cc1`, the inhibition was 0%.

For `OC(COc1ccccc1)CN1C2=NCCCN2c2ccccc21` (configuration not stated), the inhibition is 1%.

With `Cc1cccc(N2CCN(C(=O)C3CCCN(S(=O)(=O)c4c(C)noc4C)C3)CC2)c1C` (configuration not stated), the inhibition is 0%.

As to `COc1cc(S(=O)(=O)NC2CCCCC2)ccc1Cl`, the inhibition is 1%.

Take `O=C(Cn1nc(-c2ccc3c(c2)OCCO3)ccc1=O)Nc1ccc(N2CCOCC2)cc1`: the inhibition was 0%.

On to `O=C(Cn1cnc2c(cnn2-c2ccc(F)cc2)c1=O)N1CCCc2ccccc21`, for which the inhibition is 0%.

Consider `CCOCCCNC(=O)c1ccc2c(c1)ncn2C1CCCC1`, for which the inhibition was 5%.

Take `COc1ccccc1OC(=O)c1ccc(SC)cc1OC`: the inhibition was 2%.

In the case of `Cc1cc2c(nn1)CCC/C2=N\O`, the inhibition was 2%.

With `Nc1nc(SCc2nc3scc(-c4cccs4)c3c(=O)[nH]2)n[nH]1`, the inhibition is 6%.

`CCn1c(SCC(=O)c2ccc(Cl)cc2)nnc1-c1ccoc1C`: the inhibition was 0%.

With `O=C(O)C1CC(=O)N(Cc2ccccc2)C1` (configuration not stated), the inhibition is 1%.

With `O=C(c1cccn2c(=O)c3cc(Cl)ccc3nc12)N1CCOCC1`, the inhibition is 3%.

As for `C(=C\c1ccccc1)/CSc1nnc(-c2ccccn2)n1Cc1ccco1`, the inhibition is 5%.

`CCn1cc(C(=O)Nc2cc3c(cc2NC(C)=O)OCCO3)c(=O)c2ccc(C)nc21`: the inhibition is 1%.

For the compound `Cc1cc(=O)n(CCO)c(O)c1C#N`, the inhibition is 0%.

Turning to `Cc1ccc(-c2nc3ncccc3o2)cc1NC(=O)c1ccco1`, the inhibition is 0%.
